# According to PubChem BioAssay (EPA / NIEHS):
# Records with an inconclusive call do not appear. Where a structure was tested more than once in an assay, its records may differ in their call. Calls of active or inactive are those of the source. How the source made its calls: active means hit-call score of the fitted dose curve at least 0.9, where 1 is the maximum; inconclusive means response in the unintended direction; inactive means score below 0.9.
# Key:
# [1] = ACEA_ER_AUC_viability: ACEA Biosciences xCELLigence Real-Time Cell Analysis on Estrogen Receptor Agonism for Viability (AID 2283782);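 further: hit means loss of impedance signal meaning reduced cell growth or viability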
# How it was run: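 Continuous-exposure impedance cell analysis uses T-47D cells in charcoal-stripped serum, eight 1:4 dilutions topping at 100 uM final, biological duplicate. Area under the growth curve at 80 h is fitted against DMSO baseline.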
# [2] = tested on: turtle Estrogen Receptor (ESR1), gene 101933533; test: ATG_trERa_XSP1: Attagene TRANS-FACTORIAL Multi-Species (XSP1) HepG2 Assay for turtle Estrogen Receptor (ESR1) (AID 2283781)
# How it was run: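 Cell-based chimeric NR-Gal4 transactivation; HepG2; 24 h dosing; mRNA reporter detected by RT-PCR and capillary electrophoresis fluorescence.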
# [3] = STM_H9_NormalizedViability: Cytotoxicity Assessment at 120 hours in the Stemina devTOX quickPredict H9 human embryonic stem cell (hESC)-based Assay (AID 2283784)
# How it was run: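 Viability endpoint: background-corrected CellTiter-Fluor RFU expressed relative to the 0.1% DMSO mean on each plate. Undifferentiated H9 cells were treated with daily re-dosing and media change, and loss of signal was fitted.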
# [4] = target: Estrogen receptor beta (Homo sapiens) (UniProt Q92731); test: ATG_hERb_XSP1: Attagene TRANS-FACTORIAL Multi-Species (XSP1) HepG2 Assay for human Estrogen Receptor (ESR2) (AID 2283788)
# How it was run: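 Multiplexed trans-activation in transfected HepG2: ERβ-Gal4 reporter transcripts after 24 h treatment, detected by RT-PCR plus capillary electrophoresis.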
# [5] = ATG_M_06_XSP1: Attagene TRANS-FACTORIAL Multi-Species (XSP1) HepG2 Assay for M06 Transcription Factor (Internal Marker) (AID 2283790)
# How it was run: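 This background-control readout tracks M06 reporter mRNA, measured by RT-PCR and capillary electrophoresis. HepG2 cells transiently carrying the GAL4-UAS reporter panel were dosed for 24 h with 3 nM 6-alpha-fluorotestosterone added for partial AR stimulation; increases were scored relative to DMSO.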
# [6] = ATG_M_61_XSP1: Attagene TRANS-FACTORIAL Multi-Species (XSP1) HepG2 Assay for M61 Transcription Factor (Internal Marker) (AID 2283797)
# How it was run: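 Background-control readout: reporter transcripts measured by RT-PCR and capillary electrophoresis 24 h after dosing transiently transfected HepG2 multi-reporter cells, with 3 nM 6-alpha-fluorotestosterone present. Fitted in the positive direction relative to DMSO.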
# [7] = ATG_M_19_XSP1: Attagene TRANS-FACTORIAL Multi-Species (XSP1) HepG2 Assay for M19 Transcription Factor (Internal Marker) (AID 2283798)
# How it was run: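 Readout is reporter mRNA induction quantified via RT-PCR, 6-FAM labeling, HpaI digestion and capillary electrophoresis, fitted in the positive direction versus DMSO baseline. Transfected HepG2 cells exposed 24 h, medium including 3 nM 6-alpha-fluorotestosterone.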
# [8] = ATG_M_32_XSP1: Attagene TRANS-FACTORIAL Multi-Species (XSP1) HepG2 Assay for M32 Transcription Factor (Internal Marker) (AID 2283799)
# How it was run: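 Reporter transcripts from the M32 internal-control unit measured by RT-PCR, FAM labelling, HpaI digestion and capillary electrophoresis after 24 h compound exposure of transfected HepG2, 3 nM 6-alpha-fluorotestosterone included; DMSO baseline, positive-direction fit.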
# [9] = target: Peroxisome proliferator-activated receptor gamma (Homo sapiens) (UniProt P37231); test: ATG_hPPARg_XSP1: Attagene TRANS-FACTORIAL Multi-Species (XSP1) HepG2 Assay for human Peroxisome Proliferator-activated Receptor gamma (PPARg) (AID 2283800)
# How it was run: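 Reporter mRNA induction, measured by RT-PCR with capillary electrophoresis 24 h after dosing, scored as gain over DMSO. Transfected HepG2 cells express exogenous NR-Gal4 chimeras driving GAL4-UAS reporters; medium includes 3 nM 6-alpha-fluorotestosterone.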
# [10] = tested on: zebrafish Peroxisome Proliferator-activated Receptor gamma (PPARg), gene 557037; test: ATG_zfPPARg_XSP1: Attagene TRANS-FACTORIAL Multi-Species (XSP1) HepG2 Assay for zebrafish Peroxisome Proliferator-activated Receptor gamma (PPARg) (AID 2283801)
# How it was run: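 Trans-activation readout of chimeric zebrafish PPARg–GAL4 in transiently transfected human HepG2 cells, 24 h chemical exposure (medium includes 3 nM 6-alpha-fluorotestosterone). Reporter transcripts measured by RT-PCR and capillary electrophoresis, fitted as gain over DMSO.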
# [11] = target: mouse Peroxisome Proliferator-activated Receptor gamma (PPARg), Pparg (gene 19016) (UniProt P37238); test: ATG_mPPARg_XSP1: Attagene TRANS-FACTORIAL Multi-Species (XSP1) HepG2 Assay for mouse Peroxisome Proliferator-activated Receptor gamma (PPARg) (AID 2283802)
# How it was run: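 Readout is reporter mRNA induction, measured by RT-PCR with 6-FAM labelling, HpaI digestion and capillary electrophoresis, 24 h post-dose relative to DMSO. Transient multi-reporter transfection of human HepG2 with mouse PPARg–GAL4 fusion; 3 nM 6-alpha-fluorotestosterone included.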
# [12] = target: Nuclear receptor subfamily 1 group I member 2 (Mus musculus) (UniProt O54915); test: ATG_mPXR_XSP1: Attagene TRANS-FACTORIAL Multi-Species (XSP1) HepG2 Assay for mouse Pregnane X Receptor (PXR) (AID 2283803)
# How it was run: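 Transiently transfected HepG2 cells expressing a receptor-Gal4 chimera drive a GAL4-UAS reporter; 3 nM 6-alpha-fluorotestosterone included. Reporter mRNA read 24 h post-dose by RT-PCR and capillary electrophoresis; gain of signal relative to DMSO.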
# [13] = tested on: turtle Thyroid Hormone Receptor, alpha (TRa), gene 101949057; test: ATG_trTRa_XSP1: Attagene TRANS-FACTORIAL Multi-Species (XSP1) HepG2 Assay for turtle Thyroid Hormone Receptor, alpha (TRa) (AID 2283806)
# How it was run: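 After 24 h chemical exposure, reporter transcripts were measured by RT-PCR with fluorescent primer extension, HpaI digestion and capillary electrophoresis. Cells were transiently transfected HepG2 expressing exogenous NR-Gal4 chimeras; medium contained 3 nM 6-alpha-fluorotestosterone; fitted upward relative to DMSO.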
# [14] = target: zebrafish Thyroid Hormone Receptor alpha (TRa), thraa (gene 30670) (UniProt Q98867); test: ATG_zfTRa_XSP1: Attagene TRANS-FACTORIAL Multi-Species (XSP1) HepG2 Assay for zebrafish Thyroid Hormone Receptor alpha (TRa) (AID 2283807)
# How it was run: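 Reporter transcripts driven by a chimeric zebrafish TRa–Gal4 protein were measured by RT-PCR with fluorescent labelling and capillary electrophoresis. These came from transiently transfected HepG2 cells after 24 h chemical exposure, with 3 nM 6-alpha-fluorotestosterone added; baseline was DMSO.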
# [15] = target: human Thyroid hormone Receptor beta (TRb), THRB (gene 7068) (UniProt P10828); test: ATG_hTRb_XSP1: Attagene TRANS-FACTORIAL Multi-Species (XSP1) HepG2 Assay for human Thyroid hormone Receptor beta (TRb) (AID 2283808)
# How it was run: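 Readout is reporter mRNA induction measured by RT-PCR, fluorescent labelling and capillary electrophoresis, fitted upward relative to DMSO. Transiently transfected human HepG2 cells expressing NR-Gal4 chimeras were dosed for 24 h, medium containing 3 nM 6-alpha-fluorotestosterone.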
# [16] = target: zebrafish Thyroid Hormone Receptor beta (TRb), thrb (gene 30607) (UniProt Q9PVE4); test: ATG_zfTRb_XSP1: Attagene TRANS-FACTORIAL Multi-Species (XSP1) HepG2 Assay for zebrafish Thyroid Hormone Receptor beta (TRb) (AID 2283809)
# How it was run: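 HepG2 cells transiently transfected with multiplexed GAL4-UAS reporter units expressing chimeric zebrafish TRb–Gal4. Dosed 24 h with 3 nM 6-alpha-fluorotestosterone present; reporter mRNA measured by RT-PCR, HpaI digestion and capillary electrophoresis; gain of signal versus DMSO.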
# [17] = ATG_XTT_Cytotoxicity_XSP1: Cytotoxicity Assessment in the Attagene TRANS-FACTORIAL Multi-Species (XSP1) HepG2 Assay (AID 2283810)
# How it was run: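 XTT viability readout taken at 24 hours post-dosing in HepG2 liver cells co-treated with 3 nM 6-alpha-fluorotestosterone. Signal loss relative to DMSO controls reflects cytotoxicity.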
# [18] = ATG_M_06_XSP2: Attagene TRANS-FACTORIAL Multi-Species (XSP2) HepG2 Assay for M06 Transcription Factor (Internal Marker) (AID 2283811);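 further: hits are increases in signal above the DMSO baseline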
# How it was run: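 Cells of the human liver line HepG2 carried transfected reporter transcription units and were treated for 24 h. Induced reporter transcripts were detected by fluorescence after RT-PCR and capillary electrophoresis, with activity fitted in the gain direction against DMSO.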
# [19] = target: AR (gene 367) (UniProt P10275); test: ACEA_AR_antagonist_80hr: ACEA Biosciences xCELLigence Real-Time Cell Analysis on Androgen Receptor Antagonism for Proliferation (AID 2283787);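 further: 22Rv1 human prostate cancer cells with growth followed by electrical impedance; hits lower the impedance growth signal relative to DMSO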
# How it was run: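 Using 22Rv1 cells held in assay medium, we dosed compounds (100 uM maximum final, 1:4 serial, eight points, 0.5% DMSO at top) and recorded cell-electrode impedance; the 80 hr timepoint was analyzed against DMSO.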
# [20] = target: AR (gene 367) (UniProt P10275); test: ACEA_AR_agonist_80hr: ACEA Biosciences xCELLigence Real-Time Cell Analysis on Androgen Receptor Agonism for Proliferation (AID 2283783);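 further: hits increase impedance growth signal above DMSO baseline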
# How it was run: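 Real-time cell-growth kinetics were recorded by electrode impedance in 22Rv1 cells exposed to test chemicals up to 100 uM final; the 80 h timepoint served as the readout, fitted upward relative to DMSO controls, in biological duplicate.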
# AR (gene 367), sequence (P10275 whole entry, looked up): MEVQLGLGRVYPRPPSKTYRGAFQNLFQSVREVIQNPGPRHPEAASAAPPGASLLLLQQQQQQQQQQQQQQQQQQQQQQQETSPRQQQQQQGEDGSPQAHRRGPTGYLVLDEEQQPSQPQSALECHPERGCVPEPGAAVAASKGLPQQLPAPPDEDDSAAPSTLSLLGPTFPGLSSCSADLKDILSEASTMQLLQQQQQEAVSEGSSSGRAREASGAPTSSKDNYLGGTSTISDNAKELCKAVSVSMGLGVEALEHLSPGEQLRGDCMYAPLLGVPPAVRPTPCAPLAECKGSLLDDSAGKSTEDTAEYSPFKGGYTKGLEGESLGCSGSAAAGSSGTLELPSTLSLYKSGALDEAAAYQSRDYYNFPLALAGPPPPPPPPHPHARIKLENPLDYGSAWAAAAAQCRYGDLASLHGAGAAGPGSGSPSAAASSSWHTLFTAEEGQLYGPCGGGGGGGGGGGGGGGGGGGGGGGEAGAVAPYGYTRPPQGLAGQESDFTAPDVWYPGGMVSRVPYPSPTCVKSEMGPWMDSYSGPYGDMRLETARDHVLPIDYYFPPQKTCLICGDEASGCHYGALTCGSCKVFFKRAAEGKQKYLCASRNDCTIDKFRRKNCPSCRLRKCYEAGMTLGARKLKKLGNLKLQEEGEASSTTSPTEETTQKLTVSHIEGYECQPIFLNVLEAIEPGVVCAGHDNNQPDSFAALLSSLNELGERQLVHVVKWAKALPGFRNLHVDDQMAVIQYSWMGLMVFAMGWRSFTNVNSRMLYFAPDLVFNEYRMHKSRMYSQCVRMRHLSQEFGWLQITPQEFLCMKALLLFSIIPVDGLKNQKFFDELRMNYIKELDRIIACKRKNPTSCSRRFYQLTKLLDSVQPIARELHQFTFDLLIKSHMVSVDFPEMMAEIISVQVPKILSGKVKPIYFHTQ
# zebrafish Thyroid Hormone Receptor beta (TRb), thrb (gene 30607), sequence (Q9PVE4 whole entry, looked up, the tested form may be a part): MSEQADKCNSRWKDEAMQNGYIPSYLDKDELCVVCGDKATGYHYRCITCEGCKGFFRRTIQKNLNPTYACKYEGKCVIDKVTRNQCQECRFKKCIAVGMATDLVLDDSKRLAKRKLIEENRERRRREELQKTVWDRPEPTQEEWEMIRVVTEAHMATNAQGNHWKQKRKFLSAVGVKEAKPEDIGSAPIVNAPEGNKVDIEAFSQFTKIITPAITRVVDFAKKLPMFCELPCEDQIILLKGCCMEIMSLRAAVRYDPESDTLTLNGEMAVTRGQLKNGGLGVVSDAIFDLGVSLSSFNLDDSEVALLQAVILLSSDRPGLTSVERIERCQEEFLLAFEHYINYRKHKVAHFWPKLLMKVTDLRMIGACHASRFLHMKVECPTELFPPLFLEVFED
# Peroxisome proliferator-activated receptor gamma (Homo sapiens), sequence (P37231 whole entry, looked up, the tested form may be a part): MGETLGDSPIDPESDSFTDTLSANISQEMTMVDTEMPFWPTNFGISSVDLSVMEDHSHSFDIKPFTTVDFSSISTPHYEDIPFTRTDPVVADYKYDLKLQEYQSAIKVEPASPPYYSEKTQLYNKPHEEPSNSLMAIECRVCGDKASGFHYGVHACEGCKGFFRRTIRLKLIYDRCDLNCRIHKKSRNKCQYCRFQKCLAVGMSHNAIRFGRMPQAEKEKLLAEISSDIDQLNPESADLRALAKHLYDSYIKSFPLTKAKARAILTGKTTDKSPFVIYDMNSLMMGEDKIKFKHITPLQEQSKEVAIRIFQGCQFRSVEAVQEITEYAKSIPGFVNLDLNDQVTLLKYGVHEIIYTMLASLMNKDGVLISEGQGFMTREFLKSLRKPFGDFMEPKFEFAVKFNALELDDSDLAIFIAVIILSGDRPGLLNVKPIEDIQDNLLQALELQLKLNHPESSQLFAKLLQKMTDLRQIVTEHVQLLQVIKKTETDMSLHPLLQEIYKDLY
# human Thyroid hormone Receptor beta (TRb), THRB (gene 7068), sequence (P10828 whole entry, looked up, the tested form may be a part): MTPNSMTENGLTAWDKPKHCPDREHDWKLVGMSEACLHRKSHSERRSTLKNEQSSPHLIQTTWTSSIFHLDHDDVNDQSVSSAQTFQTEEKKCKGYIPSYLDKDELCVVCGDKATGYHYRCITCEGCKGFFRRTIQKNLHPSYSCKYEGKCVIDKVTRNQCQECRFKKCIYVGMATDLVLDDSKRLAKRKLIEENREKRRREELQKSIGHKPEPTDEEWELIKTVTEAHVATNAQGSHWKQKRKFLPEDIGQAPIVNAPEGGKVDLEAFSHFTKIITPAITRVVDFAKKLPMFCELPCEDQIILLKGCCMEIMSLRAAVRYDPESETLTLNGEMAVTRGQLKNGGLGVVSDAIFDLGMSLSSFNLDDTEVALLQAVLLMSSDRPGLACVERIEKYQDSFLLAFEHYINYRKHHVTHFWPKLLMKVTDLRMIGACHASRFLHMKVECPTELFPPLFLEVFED
# zebrafish Thyroid Hormone Receptor alpha (TRa), thraa (gene 30670), sequence (Q98867 whole entry, looked up, the tested form may be a part): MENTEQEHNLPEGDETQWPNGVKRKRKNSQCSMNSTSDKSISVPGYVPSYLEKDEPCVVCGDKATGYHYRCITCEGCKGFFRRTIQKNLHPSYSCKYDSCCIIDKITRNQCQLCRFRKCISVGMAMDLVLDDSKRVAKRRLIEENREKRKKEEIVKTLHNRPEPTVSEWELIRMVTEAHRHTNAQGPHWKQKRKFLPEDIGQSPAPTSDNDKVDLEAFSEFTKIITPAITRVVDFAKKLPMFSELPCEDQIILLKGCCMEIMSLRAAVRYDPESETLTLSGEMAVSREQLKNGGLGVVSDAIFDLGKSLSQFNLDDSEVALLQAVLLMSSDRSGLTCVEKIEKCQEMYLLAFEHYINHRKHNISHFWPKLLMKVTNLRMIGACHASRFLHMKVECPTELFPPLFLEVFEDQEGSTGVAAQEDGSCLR
# Nuclear receptor subfamily 1 group I member 2 (Mus musculus), sequence (O54915 whole entry, looked up, the tested form may be a part): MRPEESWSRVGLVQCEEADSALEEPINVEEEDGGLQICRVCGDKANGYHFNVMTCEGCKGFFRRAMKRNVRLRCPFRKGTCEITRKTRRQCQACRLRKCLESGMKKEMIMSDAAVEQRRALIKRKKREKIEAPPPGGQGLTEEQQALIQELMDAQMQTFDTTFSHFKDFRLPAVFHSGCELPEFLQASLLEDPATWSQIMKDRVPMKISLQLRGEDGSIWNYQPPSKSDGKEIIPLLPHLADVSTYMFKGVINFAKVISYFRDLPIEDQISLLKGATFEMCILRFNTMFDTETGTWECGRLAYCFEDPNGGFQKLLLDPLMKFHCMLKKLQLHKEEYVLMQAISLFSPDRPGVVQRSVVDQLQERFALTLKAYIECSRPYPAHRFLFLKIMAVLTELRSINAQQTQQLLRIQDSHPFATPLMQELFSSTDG
# Estrogen receptor beta (Homo sapiens), sequence (Q92731 whole entry, looked up, the tested form may be a part): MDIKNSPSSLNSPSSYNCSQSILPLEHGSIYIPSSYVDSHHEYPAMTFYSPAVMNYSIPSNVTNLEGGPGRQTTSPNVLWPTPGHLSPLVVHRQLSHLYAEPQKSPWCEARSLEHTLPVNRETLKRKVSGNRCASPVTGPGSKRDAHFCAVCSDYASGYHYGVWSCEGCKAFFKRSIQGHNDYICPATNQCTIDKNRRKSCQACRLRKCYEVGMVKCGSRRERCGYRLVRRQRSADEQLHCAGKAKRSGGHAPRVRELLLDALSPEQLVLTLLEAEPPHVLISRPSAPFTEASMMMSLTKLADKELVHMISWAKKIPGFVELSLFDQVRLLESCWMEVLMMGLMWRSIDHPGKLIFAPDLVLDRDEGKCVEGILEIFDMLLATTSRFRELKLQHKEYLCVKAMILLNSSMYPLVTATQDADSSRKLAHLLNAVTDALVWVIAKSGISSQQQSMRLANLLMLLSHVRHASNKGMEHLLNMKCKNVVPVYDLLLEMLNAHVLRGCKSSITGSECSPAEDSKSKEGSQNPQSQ
# mouse Peroxisome Proliferator-activated Receptor gamma (PPARg), Pparg (gene 19016), sequence (P37238 whole entry, looked up, the tested form may be a part): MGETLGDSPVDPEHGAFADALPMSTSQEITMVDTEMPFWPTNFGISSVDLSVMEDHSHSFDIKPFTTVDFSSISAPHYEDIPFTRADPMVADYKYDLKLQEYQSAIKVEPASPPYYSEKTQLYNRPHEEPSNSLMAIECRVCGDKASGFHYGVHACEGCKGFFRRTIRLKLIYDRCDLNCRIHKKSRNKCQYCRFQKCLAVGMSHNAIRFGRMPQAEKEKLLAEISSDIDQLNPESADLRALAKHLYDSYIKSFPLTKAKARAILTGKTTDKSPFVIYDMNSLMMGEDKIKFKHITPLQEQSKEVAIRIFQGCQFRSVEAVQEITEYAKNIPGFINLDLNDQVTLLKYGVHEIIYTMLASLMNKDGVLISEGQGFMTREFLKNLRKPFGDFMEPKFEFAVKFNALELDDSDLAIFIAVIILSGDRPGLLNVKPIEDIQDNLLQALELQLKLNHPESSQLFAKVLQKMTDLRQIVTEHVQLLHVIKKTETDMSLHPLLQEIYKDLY
smiles,measurement,setting,value
Cc1c([N+](=O)[O-])cc2c(c1[N+](=O)[O-])C(C)(C)CC2(C)C,AC50,[1],82.3 µM (active)
CC1=C(C(=O)Nc2ccccc2)S(=O)(=O)CCO1,AC50,[1],28.6 µM (active)
COCCOCCO,outcome,[1],inactive
C=CC(=O)OCC(F)(F)C(F)F,outcome,[1],inactive
N#Cc1ccc(O)cc1,outcome,[1],inactive
CSC(C)(C)C=NO,outcome,[1],inactive
CCCCN(CCCC)SN(C)C(=O)Oc1cccc2c1OC(C)(C)C2,AC50,[1],79.2 µM (active)
CCCCOCC1CO1 (centres undefined),outcome,[1],inactive
Oc1ccc(I)cc1,AC50,[1],73.7 µM (active)
CNC(=O)Oc1ccc(N(C)C)c(C)c1,AC50,[1],39.7 µM (active)
COP(=O)(O)OC,outcome,[1],inactive
O=C(O)CF,outcome,[1],inactive
COP(=O)(CCC(=O)NCO)OC,AC50,[1],56.8 µM (active)
N#Cc1c(-c2ccc(Cl)cc2)[nH]c(C(F)(F)F)c1Br,AC50,[1],6.72 µM (active)
O=P(Oc1ccccc1)(Oc1ccccc1)Oc1ccccc1,AC50,[2],1.66 µM (active)
same,outcome,[3],inactive
same,outcome,[4],inactive
same,outcome,[5],inactive
same,outcome,[6],inactive
same,outcome,[7],inactive
same,outcome,[8],inactive
same,AC50,[9],6.88 µM (active)
same,AC50,[10],8.08 µM (active)
same,AC50,[11],6.18 µM (active)
same,AC50,[12],0.367 µM (active)
same,outcome,[13],inactive
same,AC50,[14],25.4 µM (active)
same,outcome,[15],inactive
same,outcome,[16],inactive
same,outcome,[17],inactive
same,outcome,[18],inactive
O=S(=O)(F)C(F)(F)C(F)(F)C(F)(F)C(F)(F)C(F)(F)C(F)(F)C(F)(F)C(F)(F)F,outcome,[1],inactive
Cn1[nH]nnc1=S,outcome,[1],inactive
CCOP(=O)(O)C(N)=O,outcome,[1],inactive
CCCCN(CCCC)N=O,outcome,[1],inactive
ClC(Cl)=C(c1ccc(Cl)cc1)c1ccccc1Cl,outcome,[1],inactive
CC(O)C(F)(F)C(F)(F)F (centres undefined),outcome,[1],inactive
COP(N)(=S)OC,AC50,[1],32.4 µM (active)
[N-]=[N+]=[N-],AC50,[19],50 µM (active)
CCC(C)(C)c1ccc(O)cc1,AC50,[1],88.4 µM (active)
same,AC50,[3],50 µM (active)
Nc1ccc2ccccc2c1,outcome,[3],inactive
CC(C)(C)c1ccc(O)cc1,outcome,[18],inactive
CO/N=C(/C(=O)OC)c1ccccc1COc1ccccc1C,outcome,[19],inactive
CCC1(c2ccccc2)C(=O)N=C(O)NC1=O (centres undefined),outcome,[3],inactive
CCCCCCCc1ccc(O)cc1,outcome,[20],inactive
same,AC50,[19],50 µM (active)
ClC1=C(Cl)C2(Cl)C3C(Cl)C(Cl)CC3C1(Cl)C2(Cl)Cl (centres undefined),AC50,[1],91.7 µM (active)
same,outcome,[20],inactive
same,AC50,[19],5.06 µM (active)
CCCCC(CC)COP(=O)(Oc1ccccc1)Oc1ccccc1 (centres undefined),outcome,[3],inactive
same,AC50,[19],16.6 µM (active)
CCNc1nc(Cl)nc(NC(C)(C)C)n1,outcome,[20],inactive
same,outcome,[19],inactive
CC1(C)CN=C(NN=C(/C=C/c2ccc(C(F)(F)F)cc2)/C=C/c2ccc(C(F)(F)F)cc2)NC1,AC50,[19],12.3 µM (active)
Nc1ccc(Cl)cc1,AC50,[1],8.49 µM (active)
same,outcome,[1],inactive
CC(C)(C)N(NC(=O)c1ccc(Cl)cc1)C(=O)c1ccccc1,outcome,[19],inactive
O=P(OCC(Br)CBr)(OCC(Br)CBr)OCC(Br)CBr (centres undefined),outcome,[20],inactive
same,outcome,[19],inactive
CCOC(=O)c1ccccc1C(=O)OCC,outcome,[3],inactive
CCN(CC)c1ccccc1,outcome,[20],inactive
same,outcome,[19],inactive
CCCCN(CC)C(=O)SCCC,outcome,[20],inactive
same,outcome,[19],inactive
Cc1ccc(N)cc1N,AC50,[3],36.1 µM (active)
O=C(O)C1C(C(=O)O)C2(Cl)C(Cl)=C(Cl)C1(Cl)C2(Cl)Cl (centres undefined),outcome,[3],inactive
c1cc2c3c(cccc3c1)CC2,outcome,[20],inactive
same,outcome,[19],inactive
O=S(=O)(c1ccc(O)cc1)c1ccc(O)cc1,outcome,[18],inactive
c1ccc2c(c1)Nc1ccccc1S2,outcome,[3],inactive
same,outcome,[18],inactive
CCCCc1ccc(O)cc1,AC50,[1],82.5 µM (active)
same,outcome,[18],inactive
